Assay results as given in PubChem BioAssay AID1159580 (chemical genetic matrix, 2015).
Several values for one entry are separate records, joined by “and”; a condition that tells them apart may be missing. Identical values can stand only once. The whole screen tested about 5,500 compounds, of which about 2,000 (36%) were called active. About 18% were inconclusive and are not listed. No stated cut-off is given here; in the data, active means normalized growth mostly below about 0.91 (no sharp cut-off); inconclusive means no clear call, values can overlap the other calls; inactive means mostly above about 0.92. The list shows a part of the results.

Experiment: chemical genetic growth profiling, strain panel (AID 1159580);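 further: tested at 20 µM; growth read once vehicle control cultures reached saturation at 30 °C; 1 = growth at the plate median or of vehicle wells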
Details: S. cerevisiae deletion strains, growth OD

Measured: normalized growth

COc1cc(O)c(C(=O)O)c(O)c1
inactive: locus YAL013W, strain DEP1, stronger effect = lower value 1 | locus YAL021C, strain ccr4, stronger effect = lower value 0.992 | locus YAL026C, strain drs2, stronger effect = lower value 0.995 | locus YAL030W, strain snc1, stronger effect = lower value 0.99 | locus YBL061C, strain skt5, stronger effect = lower value 1 | locus YBR009C, strain hhf1, stronger effect = lower value 1 | locus YBR021W, strain FUR4, stronger effect = lower value 1.02 | locus YBR023C, strain chs3, stronger effect = lower value 0.998 | locus YBR171W, strain sec66, stronger effect = lower value 0.971 | locus YBR229C, strain ROT2, stronger effect = lower value 0.995 | locus YBR231C, strain swc5, stronger effect = lower value 1 | locus YBR279W, strain paf1, stronger effect = lower value 0.998 | locus YCL011C, strain gbp2, stronger effect = lower value 0.988 | locus YCL016C, strain dcc1, stronger effect = lower value 0.991 | locus YCL029C, strain bik1, stronger effect = lower value 1.01 | locus YCL061C, strain MRC1, stronger effect = lower value 0.979 | locus YCL069W, strain vba3, stronger effect = lower value 0.99 | locus YCR088W, strain abp1, stronger effect = lower value 0.984 | locus YDL005C, strain med2, stronger effect = lower value 0.976 | locus YDL035C, strain GPR1, stronger effect = lower value 1.02 | locus YDL040C, strain nat1, stronger effect = lower value 0.999 | locus YDL074C, strain BRE1, stronger effect = lower value 1.02 | locus YDL101C, strain DUN1, stronger effect = lower value 1 | locus YDL134C, strain PPH21, stronger effect = lower value 1 | locus YDL185W, strain tfp1, stronger effect = lower value 0.949 | locus YDL192W, strain arf1, stronger effect = lower value 1.02 | locus YDR001C, strain nth1, stronger effect = lower value 0.98 | locus YDR069C, strain doa4, stronger effect = lower value 1.01 | locus YDR101C, strain arx1, stronger effect = lower value 1.01 | locus YDR137W, strain rgp1, stronger effect = lower value 0.974 | locus YDR150W, strain NUM1, stronger effect = lower value 1 | locus YDR159W, strain sac3, stronger effect = lower value 1.01 | locus YDR162C, strain NBP2, stronger effect = lower value 1.01 | locus YDR195W, strain ref2 0.987 | locus YDR297W, strain sur2, stronger effect = lower value 1 | locus YDR318W, strain mcm21, stronger effect = lower value 1.02 | locus YDR334W, strain swr1, stronger effect = lower value 0.999 | locus YDR335W, strain msn5, stronger effect = lower value 0.992 | locus YDR388W, stronger effect = lower value 1 | locus YDR392W, strain spt3, stronger effect = lower value 1.01 | locus YDR502C, strain sam2, stronger effect = lower value 0.998 | locus YEL003W, strain gim4, stronger effect = lower value 1 | locus YEL037C, strain rad23, stronger effect = lower value 0.985 | locus YEL061C, strain CIN8 (second series), stronger effect = lower value 0.981 | locus YEL061C, strain CIN8, stronger effect = lower value 1 | locus YER015W, strain faa2, stronger effect = lower value 0.99 | locus YER016W, strain bim1, stronger effect = lower value 0.989 | locus YER110C, stronger effect = lower value 1.02 | locus YER111C, strain swi4, stronger effect = lower value 0.987 | locus YER155C, strain BEM2 (second series), stronger effect = lower value 0.978 | locus YER155C, strain BEM2, stronger effect = lower value 0.987 | locus YER167W, strain BCK2, stronger effect = lower value 1.03 | locus YFR010W, strain ubp6, stronger effect = lower value 1.01 | locus YGL078C, strain dbp3, stronger effect = lower value 0.973 | locus YGL086W, strain mad1, stronger effect = lower value 1.01 | locus YGL167C, strain pmr1, stronger effect = lower value 0.989 | locus YGL173C, strain kem1, stronger effect = lower value 0.997 | locus YGL227W, strain vid30, stronger effect = lower value 0.982 | locus YGL240W, strain doc1, stronger effect = lower value 0.995 | locus YGL248W, strain PDE1, stronger effect = lower value 1.01 | locus YGL253W, strain hxk2, stronger effect = lower value 0.979 | locus YGR078C, strain PAC10, stronger effect = lower value 1.01 | locus YGR135W, strain pre9, stronger effect = lower value 1.01 | locus YGR229C, strain SMI1, stronger effect = lower value 1.02 | locus YGR252W, strain gcn5, stronger effect = lower value 1 | locus YHR013C, strain ard1, stronger effect = lower value 0.998 | locus YHR027C, strain rpn1, stronger effect = lower value 0.978 | locus YHR030C, strain SLT2, stronger effect = lower value 0.996 and 0.881 | locus YHR079C, strain IRE1 (second series), stronger effect = lower value 1.01 | locus YHR094C, strain hxt1, stronger effect = lower value 0.997 | locus YHR129C, strain ARP1, stronger effect = lower value 0.991 | locus YHR142W, strain chs7, stronger effect = lower value 1.01 | locus YHR200W, strain rpn10, stronger effect = lower value 1 | locus YIL066C, strain RNR3, stronger effect = lower value 0.993 | locus YIL073C, strain SPO22, stronger effect = lower value 1.09 | locus YIL125W, strain kgd1, stronger effect = lower value 0.979 | locus YIR030C, strain dcg1, stronger effect = lower value 1.01 | locus YJL092W, strain hpr5, stronger effect = lower value 0.966 | locus YJL095W, strain BCK1 (second series), stronger effect = lower value 0.998 | locus YJL095W, strain BCK1, stronger effect = lower value 1 and 0.914 | locus YJL115W, strain asf1, stronger effect = lower value 0.979 | locus YJL129C, strain trk1, stronger effect = lower value 1 | locus YJL134W, strain LCB3, stronger effect = lower value 0.993 | locus YJL154C, strain vps35, stronger effect = lower value 0.976 | locus YJL164C, strain tpk1, stronger effect = lower value 1.02 | locus YJL166W, strain qcr8, stronger effect = lower value 1 | locus YJL168C, strain set2, stronger effect = lower value 0.993 | locus YJL187C, strain SWE1 (second series), stronger effect = lower value 1.01 | locus YJL187C, strain SWE1, stronger effect = lower value 0.996 | locus YJR043C, strain POL32, stronger effect = lower value 1.04 | locus YJR066W, strain TOR1, stronger effect = lower value 0.841
active: locus YHR079C, strain IRE1, stronger effect = lower value 0.839
